The source of these data is PubChem BioAssay (NCI).

This is part of a sample that, as a whole, favours compounds with a hit. Of some 83,000 tested, about 20% had one in any assay.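 Testing used 96-well plates and a 48-hour single-concentration exposure. Example: -40 means 40% of the starting cells died.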 Values without a mark were called inactive. Calls of active or inactive are those of the source. How the source made its calls: active means growth percent below 10; inactive means the rest.

In the first experiment the test system is CCRF-CEM leukemia. Put plainly: NCI-60 one-dose screen, 48 h (100 = growth as untreated, 0 = no growth, -100 = all killed). Conditions: 10 µM unless noted.
In the case of `CCN(CC)CCC(=O)Nc1ccc(Cn2nnc3c2C(=O)c2nnn(Cc4ccc(NC(=O)CCN(CC)CC)cc4)c2C3=O)cc1`, the growth is -13% (active).
Same read-out and setting: the figure for `Cn1cc(-c2nc(-c3c[nH]c4ccccc34)cs2)c2cccnc21` is 7.02% (active); for `CCN(CC)CCCC(C)N/C(=C1\C(=O)NC(=O)\C1=C(/NC(C)CCCN(CC)CC)c1cccc(OC)c1)c1cccc(OC)c1` (centres undefined) it is -28.1% (active).

The next experiment has as its system MOLT-4 leukemia. The experiment is described as above. Conditions: 10 µM unless noted.
Regarding `CCCCCN(CCCCC)CCC[C@@H](C)[C@H]1CC[C@H]2[C@@H]3[C@H](OCCCN)C[C@@H]4C[C@H](OCCCN)CC[C@]4(C)[C@H]3C[C@H](OCCCN)[C@]12C`, the growth was 41.1%.
The same measure, in the same setting: the figure for `O=C(CN1CCOCC1)Nc1ccc(Cn2nnc3c2C(=O)c2nnn(Cc4ccc(NC(=O)CN5CCOCC5)cc4)c2C3=O)cc1` is -41.8% (active); for `COc1ccc(C(=O)/C=C/c2c(Cl)c3c(c(OC)c2Cl)OCC(=O)N3)cc1` it is 0.538% (active); for `CCOc1ccc(Nc2nc(-c3c(C)nc4ncccn34)cs2)cc1` it is 8.54% (active).
With `CC1=C(NCCN2CCCC2)C(=O)c2c(OCc3ccc(C(F)(F)F)cc3)cccc2C1=O`, the growth was 12.2%.
The same measure, in the same setting: the figure for `CC/C(=C(\c1ccc(O)cc1)c1ccc(OCCN(C)CCN(C)C(=O)CCCCC(=O)c2c(C)[nH]c(/C=C3\N=C(c4ccc[nH]4)C=C3OC)c2C)cc1)c1ccccc1` is 56%; for `O=C(CCCN1CCOCC1)Nc1ccc(Cn2nnc3c2C(=O)c2nnn(Cc4ccc(NC(=O)CCCN5CCOCC5)cc4)c2C3=O)cc1` it is -21.5% (active); for `COc1ccc2nc3cc(Cl)ccc3c(N3CCN(c4nccc(NCc5ccccc5)n4)CC3)c2c1` it is 5.21% (active).
Same read-out and setting: the figure for `O=C1CC(c2nc3ccccc3[nH]2)CN1C1CCCCC1` (centres undefined) is 102%; for `O=C1Nc2ccccc2C12CC(c1ccc(Cl)cc1)=NN2` (centres undefined) it is 83.8%.
Still for that read-out and setting: under `O=C1/C(=C/c2ccc(Cl)cc2Cl)CN(S(=O)(=O)c2ccccc2)C/C1=C\c1ccc(Cl)cc1Cl` stands 3.37% (active).
Take `O=C(CCCCN1CCOCC1)Nc1ccc(Cn2nnc3c2C(=O)c2nnn(Cc4ccc(NC(=O)CCCCN5CCOCC5)cc4)c2C3=O)cc1`: the growth is -37.3% (active).
On the same count and under the same terms, under `COc1ccc2nc3cc(Cl)ccc3c(N3CCN(c4nccc(Nc5ccccc5)n4)CC3)c2c1` stands 5.37% (active).
The same measure, in the same setting: under `CC1=C(NCCN2CCCC2)C(=O)c2c(OCc3cccc(Cl)c3)cccc2C1=O` stands 51.5%; under `NC1=CSC2=N/C(=C\c3ccc(Cl)cc3)C(=O)N12`, 8.12% (active); under `Cc1sc2nc3[nH]/c(=C\c4ccc(Cl)cc4)c(=O)n3c(=O)c2c1C`, 94.1%.
Regarding `COc1ccc2nc3cc(Cl)ccc3c(N3CCN(c4ccnc(N5CCN(C)CC5)n4)CC3)c2c1`, the growth was -24% (active).
On the same count and under the same terms, under `CN(C)CCCC(=O)Nc1ccc(Cn2nnc3c2C(=O)c2nnn(Cc4ccc(NC(=O)CCCN(C)C)cc4)c2C3=O)cc1` stands 11.4%.
In the case of `CCCCCCCCCCCCCCCCNCCC[C@@H](C)[C@H]1CC[C@H]2[C@@H]3[C@H](OCCCN)C[C@@H]4C[C@H](OCCCN)CC[C@]4(C)[C@H]3C[C@H](OCCCN)[C@]12C`, the growth was -33.7% (active).
Still for that read-out and setting: under `O=C(Nc1cccc2[nH]c(C(F)(F)F)nc12)c1ccc(Br)cc1F` stands 26.9%; under `CCCCNc1ccc2c3c1cccc3c(=O)n1c3ccccc3nc21`, 69.4%.
Same read-out and setting: the figure for `COc1ccc(/C=C2\N=C3SC=C(N)N3C2=O)cc1` is -15.9% (active); for `COc1ccc2nc3cc(Cl)ccc3c(N3CCN(c4nccc(Nc5ccc(Cl)cc5)n4)CC3)c2c1` it is 3.98% (active).
On the same count and under the same terms, the figure for `CC1=C(NCCN2CCCC2)C(=O)c2c(OCc3ccc(F)c(Cl)c3)cccc2C1=O` is 44.3%; for `O=C1C[C@H](N2C(=O)c3ccccc3S2(=O)=O)C2CO[C@@H]1O2` it is 79%; for `Cc1ccc(S(=O)(=O)n2cc(-c3csc(-c4cn(C)c5ncccc45)n3)c3ccccc32)cc1` it is 49.3%.
With `COc1ccc(-c2cnoc2-c2cc(OC)c3c(c2)OCCO3)cc1`, the growth was 6.08% (active).
The same measure, in the same setting: the figure for `COc1ccccc1-c1ccc2c(N)c(C(=O)c3ccc4c(c3)OCO4)sc2n1` is 36.6%; for `COc1ccc(/C=c2/c(=O)[nH]c3nc4sc(C)c(C)c4c(=O)n23)cc1` it is 62.3%; for `CC(=O)N1CC(Nc2ccc(OC(F)(F)F)cc2)=CC1=O` it is 27.1%.
Same read-out and setting: under `O=c1c2cccc3c(Nc4c(F)cccc4F)ccc(c32)c2nc3ccccc3n12` stands 74.1%.
